An excerpt weighted towards active compounds, which were near 7.5% of everything screened.
FLuc modulator – counter-screen for miR-21 project: firefly luciferase inhibitors or activators. purified FLuc, Km substrates, luminescence inhibition. P08659. 360,000 tested, 6.9% active. AID 588342. Potency, µM (series often up to 57.5 µM), without a hit: top-dose activity change, negative = inhibition, most hits filed as inhibitors;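 note: plate controls were vehicle for no effect and reference inhibitor for full effect; nearly all actives have a fitted effect of over 55% in size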
Target sequence (P08659 whole entry, looked up): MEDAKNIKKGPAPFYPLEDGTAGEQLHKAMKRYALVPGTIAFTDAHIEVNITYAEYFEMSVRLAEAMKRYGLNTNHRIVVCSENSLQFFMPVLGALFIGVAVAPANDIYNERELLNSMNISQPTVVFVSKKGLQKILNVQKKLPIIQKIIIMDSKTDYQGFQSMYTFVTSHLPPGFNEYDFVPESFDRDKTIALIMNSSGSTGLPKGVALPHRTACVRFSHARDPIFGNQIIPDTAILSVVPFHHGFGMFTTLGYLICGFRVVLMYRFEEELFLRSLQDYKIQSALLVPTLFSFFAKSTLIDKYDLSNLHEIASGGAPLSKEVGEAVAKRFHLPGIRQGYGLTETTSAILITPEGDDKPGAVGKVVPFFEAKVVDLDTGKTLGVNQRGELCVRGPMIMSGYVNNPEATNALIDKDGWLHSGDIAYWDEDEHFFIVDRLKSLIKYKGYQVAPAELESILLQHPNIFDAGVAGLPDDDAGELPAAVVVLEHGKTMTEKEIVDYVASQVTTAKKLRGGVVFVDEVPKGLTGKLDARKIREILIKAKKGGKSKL
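Biochemical qHTS of compounds, final roughly 60 µM downward over six points, against 10 nM purified firefly luciferase using Km concentrations of substrates (10 uM D-luciferin, 10 uM ATP) in Tris acetate pH 7.5 buffer; luminescence output.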
NPC1 promoter act – activators of NPC1 promoter; Huh7 NPC1 promoter luciferase reporter, 24 h; 320,000 tested, 2.4% active; Potency, µM (top dose mostly 9.22 µM), inactives show at the highest dose activation, usual class: activators; note: % of control where 0% means no effect; nearly all actives have a fitted effect of over 60% in size
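Huh7 reporter cells (NPC1 promoter driving luciferase) are dosed with compound for 24 h at 37 °C, 5% CO2; luciferase detection reagent is then added and luminescence measured after 10 min at ambient temperature.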
Rab9 prom act – activates the Rab9 promoter | Potency, µM (series often up to 9.22 µM), for inactives: at the top dose activation, negative = inhibition, usual class: activators | Huh7 Rab9 promoter-luciferase reporter, luminescence, 24 h | 320,000 tested, 2.8% active; note: % of control where 0% means no effect; nearly all actives have a fitted effect of over 60% in size
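Huh7 cells stably carrying Rab9 promoter–luciferase reporter, plated 1500 cells/well, compound added after 2 h and incubated 24 h at 37 °C; luciferase luminescence then read after 10 min with detection reagent.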
ELG1 genotoxic – genotoxicity induction in ELG1-luciferase HEK293T cells; 330,000 tested, 1.3% active; AID 504466; HEK293T ELG1-luciferase reporter, luminescence, 16 h; Potency, µM (highest dose often 46 µM), for the others: at the top dose activity change, positive = activation, most hits filed as activators; note: % of control where 0% means no effect; nearly all actives have a fitted effect of over 60% in size
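16 hr compound incubation (37 °C, 5% CO2) of HEK293T cells carrying luciferase-tagged ELG1; luciferase then measured by ONE-Glo luminescence after 30 min at RT.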
KinaseGlo FLuc – Kinase-Glo luciferase inhibition (counter-screen); Q27757; Kinase-Glo luciferase, ATP luminescence, 8 min; Potency, µM (top dose mostly 38.3 µM), for inactives: at the highest dose activity change, negative = inhibition, hits mostly inhibitors; 200,000 tested, 0.28% active; AID 1379; note: % is set by controls: 0 for no effect and ±100 for the full control effect; nearly all actives have a fitted effect of over 60% in size
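Compound is pinned into ATP-containing buffer (10 uM ATP, imidazole pH 7.2, 7 mM MgCl2). Kinase-Glo luciferase reagent is then added. Light output is recorded following an 8-min room-temperature incubation.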
SMN2 splice enh – SMN2 splice variant enhancement | HEK293 SMN2-luciferase splicing reporter, luminescence, 30-36 h | Potency, µM (series often up to 46.1 µM), inactives show top-dose activity change, positive = activation, actives largely listed as activators | 210,000 tested, 2.8% active; note: % of control where 0% means no effect; nearly all actives have a fitted effect of over 55% in size
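HEK293 cells carry an SMN2 […]–luciferase reporter in which exon 7 inclusion puts luciferase in frame. Cells were plated 10-12 h before compound addition, then incubated 30-36 h at 37C. ONE-Glo luminescence was read; sodium butyrate at 4.5 mM final served as control.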
* marks the source's active call; other numbers are inactive results; [ ] = dose if it differs, or a comment. Calls come from the whole dose curve; as a rule, active = well fitted curve in the direction sought with a large enough effect; inconclusive = small, poorly fitted or top-dose-only effect, or another doubt; inactive = no such curve, though single readings can be large; an effect the other way counts as inactive or inconclusive. Potency is the fitted concentration of half-maximal effect.

Screening O=C(COC(=O)c1ccccc1Br)NCC1CCCCC1 returned ELG1 genotoxic 12%.
CC(=O)Nc1cccc(NC(=O)Nc2ccc(C(C)=O)cc2)c1 was read as FLuc modulator 11µM*, NPC1 promoter act 24%, Rab9 prom act 11%, ELG1 genotoxic inconclusive, KinaseGlo FLuc 1% and SMN2 splice enh 19%.
For Cc1ccc(-c2cc(C(=O)N3CCCC3)c3ccccc3n2)s1 the results were FLuc modulator 5.4µM*, NPC1 promoter act 18%, Rab9 prom act 4%[1.84 µM] and ELG1 genotoxic 15%.
`Cc1cc(Br)cc2c(C(=O)OCC(=O)c3ccccc3)cc(-c3ccccc3)nc12` gave FLuc modulator -2% and SMN2 splice enh 20%.
For COCCCNC(=O)C(C)n1c2ccccc2c2cnn(C)c(=O)c21 (stereo not given) the results were FLuc modulator 3% and SMN2 splice enh -6%.
Screening COc1ccc2c(c1OC)C(=O)N1c3ccccc3C(=O)OC21 (stereo not given) returned KinaseGlo FLuc -1% and SMN2 splice enh -6%.
`O=c1[nH]c2cc3ccccc3cc2nc1C(F)(F)F` gave FLuc modulator -20%, NPC1 promoter act 0%, Rab9 prom act 3%, ELG1 genotoxic -3%, KinaseGlo FLuc 1% and SMN2 splice enh -2%.
For CC(C)COc1ccc(C(=O)Nc2cccc(-c3nc4ccccc4[nH]3)c2)cc1 the results were FLuc modulator inconclusive and SMN2 splice enh -15%.
Screening COc1nc(N)nc(N2CCOCC2)n1 returned FLuc modulator 4%, NPC1 promoter act -2%, Rab9 prom act -5%, ELG1 genotoxic 3%, KinaseGlo FLuc 1% and SMN2 splice enh -27%.
`O=C(CNC(=S)NC(=O)C1CCCCC1)c1ccccc1` gave FLuc modulator 12µM*, NPC1 promoter act 30%, Rab9 prom act inconclusive, ELG1 genotoxic inconclusive, KinaseGlo FLuc -3% and SMN2 splice enh inconclusive.
For COCCNC(=O)c1cc2sc3ccccc3c2s1 the results were FLuc modulator 11µM*, NPC1 promoter act inconclusive, Rab9 prom act 2.8µM*, ELG1 genotoxic 15µM*, KinaseGlo FLuc -2% and SMN2 splice enh 14µM*.
For CCSc1nnc(NC(=O)c2ccco2)s1 the results were FLuc modulator inconclusive, NPC1 promoter act 25%, Rab9 prom act inconclusive, ELG1 genotoxic inconclusive, KinaseGlo FLuc -9% and SMN2 splice enh 11µM*.
`Cc1ccc(Nc2nnc(SCC(=O)NCC3CCCO3)s2)cc1` (stereo not given) gave ELG1 genotoxic 3%.
`O=C(NN/C(=N/S(=O)(=O)c1ccc(Cl)cc1)c1ccccc1)c1ccc(O)cc1` gave FLuc modulator 15µM*, NPC1 promoter act 6%, Rab9 prom act 0%, ELG1 genotoxic inconclusive, KinaseGlo FLuc -4% and SMN2 splice enh 22%.
`COc1ccc(/C=C/C(=O)NC(=S)NNC(=O)c2ccco2)cc1` gave FLuc modulator -15%, NPC1 promoter act -8%, Rab9 prom act -2%, ELG1 genotoxic 1%, KinaseGlo FLuc 1% and SMN2 splice enh -1%.
O=C(CCc1nnc(Cc2c[nH]c3ccccc23)o1)NC1CCCC1 was read as FLuc modulator 4%, NPC1 promoter act -8%, Rab9 prom act -3%, ELG1 genotoxic 0% and KinaseGlo FLuc 3%.
`COc1ccc2[nH]cc(CCNC(=O)Nc3cc(C)cc(C)c3)c2c1` gave FLuc modulator 2%.
O=C(O)c1ccc(/C=N/NC(=O)c2ccc3c(c2)OCCO3)cc1 was read as FLuc modulator 6.7µM*, NPC1 promoter act 0%, Rab9 prom act 1% and ELG1 genotoxic inconclusive.
COC(=O)c1cccc(NC(=O)c2cc3sccc3n2C)c1 was read as FLuc modulator 15µM*, NPC1 promoter act 1.3µM*, Rab9 prom act 1.8µM*, ELG1 genotoxic inconclusive, KinaseGlo FLuc 1% and SMN2 splice enh 11µM*.
CCC(=O)N1CC2(CC(c3cccc(NC(=O)COc4ccc(Cl)cc4)c3)=NO2)C[C@@H]1C(N)=O (stereo not given in full) was read as FLuc modulator 17µM*, NPC1 promoter act 2%, Rab9 prom act -2% and ELG1 genotoxic -3%.
`CCCn1nnnc1SCC(=O)N1CCCc2ccccc21` gave FLuc modulator inconclusive, NPC1 promoter act -5%, Rab9 prom act -2%, ELG1 genotoxic 15µM*, KinaseGlo FLuc 3% and SMN2 splice enh -7%.
COc1cccc(-c2cc(C(=O)Nc3cc(Cl)ccc3O)on2)c1 was read as FLuc modulator -16%.
COc1ccc(-c2nnc(N(C)C(=O)c3ccco3)s2)cc1OC was read as FLuc modulator -11%, NPC1 promoter act 15%, Rab9 prom act 26% and ELG1 genotoxic 10%.
For Clc1ccccc1OCCCOc1cccc2cccnc12 the results were FLuc modulator 7.6µM*, NPC1 promoter act inconclusive, Rab9 prom act inconclusive and ELG1 genotoxic inconclusive.
O=C(Nc1ccc2c(c1)OCCO2)c1cnn(-c2ccccc2)n1 was read as FLuc modulator 4.8µM*, NPC1 promoter act inconclusive, Rab9 prom act 2.8µM* and ELG1 genotoxic inconclusive.
`O=C(Nc1csc([N+](=O)[O-])c1)Nc1ccccc1Cl` gave FLuc modulator 17µM*, NPC1 promoter act 14%, Rab9 prom act 15% and ELG1 genotoxic -6%.
Screening CCc1ccc(-c2nc(SCC(=O)NC3CCS(=O)(=O)C3)n[nH]2)cc1 (stereo not given) returned FLuc modulator 5.4µM*, NPC1 promoter act 20%, Rab9 prom act 19% and ELG1 genotoxic inconclusive.
`CCNc1ncc2nc(-c3ccc(OC)cc3)c(=O)n(Cc3cccc(OC)c3)c2n1` gave KinaseGlo FLuc -1% and SMN2 splice enh -3%.
CC1(C)CNC(=O)c2sc(N3CCCCC3)nc2C1 was read as FLuc modulator 15µM*, NPC1 promoter act 13%, Rab9 prom act 22%, ELG1 genotoxic inconclusive, KinaseGlo FLuc -3% and SMN2 splice enh 23%.
For COc1ccc(-c2coc3cc(OC(C)=O)cc(OC(C)=O)c3c2=O)cc1 the results were KinaseGlo FLuc -2% and SMN2 splice enh 8.9µM*.
For COc1ccc2nc(N3CCCC(C(=O)NCCc4ccc(OC)c(OC)c4)C3)sc2c1 (stereo not given) the results were FLuc modulator 8.5µM*, NPC1 promoter act 2.8µM*, Rab9 prom act 2.8µM* and ELG1 genotoxic -10%.

Assay outcomes from PubChem BioAssay.
